# Paper PMC7862700, “An all-to-all approach to the identification of sequence-specific readers for epigenetic DNA modifications on cytosine”
# Assays:
# Assay in all cases: DAPPL (digital affinity profiling via proximity ligation, sequencing); 10 mM Tris-HCl pH 7.5, 50 mM NaCl, 1 mM DTT, 4% glycerol, room temperature, 30 min; GST-TFs on glutathione beads, 16-mer random dsDNA library, 0.1% formaldehyde crosslink after washing; high values mean tight binding
# FLI1 = biological target: T1, FLI1 (Homo sapiens, UniProt Q01543 1-452); settings: protein: recombinant; tags: N-terminal GST; dsDNA, one strand shown
# T1 sequence: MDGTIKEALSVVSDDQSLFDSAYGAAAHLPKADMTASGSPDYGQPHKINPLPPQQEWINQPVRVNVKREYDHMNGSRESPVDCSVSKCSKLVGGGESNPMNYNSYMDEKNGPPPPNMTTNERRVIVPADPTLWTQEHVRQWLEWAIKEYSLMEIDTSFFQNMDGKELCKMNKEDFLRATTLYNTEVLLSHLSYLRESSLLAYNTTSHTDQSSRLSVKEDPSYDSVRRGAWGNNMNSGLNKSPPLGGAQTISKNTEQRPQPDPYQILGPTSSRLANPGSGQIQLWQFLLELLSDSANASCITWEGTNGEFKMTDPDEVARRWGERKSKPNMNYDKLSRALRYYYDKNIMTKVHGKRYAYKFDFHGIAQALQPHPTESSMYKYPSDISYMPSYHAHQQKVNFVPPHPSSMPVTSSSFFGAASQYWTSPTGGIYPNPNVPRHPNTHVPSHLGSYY
# Outline: (§1)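 The binding signal reported is, for every hexamer, its read frequency for a factor over its read frequency for the tag-only sample. Reads came from pools of yeast-expressed, GST-fused human transcription factors on glutathione beads, barcoded with DNA and mixed with that sample, which were incubated with 200 nmole of a random double-stranded 16-mer DNA library in Tris/NaCl/DTT/glycerol buffer at room temperature for 30 min. After washing, the pools were crosslinked with 0.1% formaldehyde, proximity-ligated with BsaI/T4 ligase for 1 h at 37 °C, PCR-amplified and sequenced on an Illumina NextSeq500.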
# ELK1 = biological target: T2, ELK1 (Homo sapiens, UniProt P19419 1-428); settings: protein: recombinant; tags: N-terminal GST; dsDNA, one strand shown
# T2 sequence: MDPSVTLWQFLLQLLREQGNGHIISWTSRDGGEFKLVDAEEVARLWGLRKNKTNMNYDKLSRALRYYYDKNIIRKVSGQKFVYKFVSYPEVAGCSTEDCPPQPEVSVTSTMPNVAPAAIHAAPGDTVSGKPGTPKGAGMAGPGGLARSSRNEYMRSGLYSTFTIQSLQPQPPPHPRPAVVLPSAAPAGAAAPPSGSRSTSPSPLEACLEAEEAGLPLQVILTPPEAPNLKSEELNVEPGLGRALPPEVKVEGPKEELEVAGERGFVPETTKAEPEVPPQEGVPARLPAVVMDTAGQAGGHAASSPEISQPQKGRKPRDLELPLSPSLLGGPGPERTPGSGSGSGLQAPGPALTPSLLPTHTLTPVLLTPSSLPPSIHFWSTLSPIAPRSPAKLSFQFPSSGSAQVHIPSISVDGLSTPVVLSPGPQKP
# Outline: as §1
# GABPA = biological target: T3, GABPA (Homo sapiens, UniProt Q06546 1-454); settings: protein: recombinant; tags: N-terminal GST; dsDNA, one strand shown
# T3 sequence: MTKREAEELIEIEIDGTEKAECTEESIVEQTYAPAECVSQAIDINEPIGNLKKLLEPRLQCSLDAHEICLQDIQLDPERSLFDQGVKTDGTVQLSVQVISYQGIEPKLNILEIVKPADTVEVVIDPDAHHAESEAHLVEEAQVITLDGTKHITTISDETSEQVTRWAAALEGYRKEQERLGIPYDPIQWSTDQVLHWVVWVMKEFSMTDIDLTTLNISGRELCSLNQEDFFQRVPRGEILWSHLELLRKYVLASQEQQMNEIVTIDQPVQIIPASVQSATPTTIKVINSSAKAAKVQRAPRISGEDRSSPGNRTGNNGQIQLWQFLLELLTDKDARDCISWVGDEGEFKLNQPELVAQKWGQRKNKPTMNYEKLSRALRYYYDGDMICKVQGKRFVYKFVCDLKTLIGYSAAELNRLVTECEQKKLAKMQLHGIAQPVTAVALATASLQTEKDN
# Outline: as §1
# ERG = biological target: T4, ERG (Homo sapiens, UniProt P11308 1-479); settings: protein: recombinant; tags: N-terminal GST; dsDNA, one strand shown
# T4 sequence: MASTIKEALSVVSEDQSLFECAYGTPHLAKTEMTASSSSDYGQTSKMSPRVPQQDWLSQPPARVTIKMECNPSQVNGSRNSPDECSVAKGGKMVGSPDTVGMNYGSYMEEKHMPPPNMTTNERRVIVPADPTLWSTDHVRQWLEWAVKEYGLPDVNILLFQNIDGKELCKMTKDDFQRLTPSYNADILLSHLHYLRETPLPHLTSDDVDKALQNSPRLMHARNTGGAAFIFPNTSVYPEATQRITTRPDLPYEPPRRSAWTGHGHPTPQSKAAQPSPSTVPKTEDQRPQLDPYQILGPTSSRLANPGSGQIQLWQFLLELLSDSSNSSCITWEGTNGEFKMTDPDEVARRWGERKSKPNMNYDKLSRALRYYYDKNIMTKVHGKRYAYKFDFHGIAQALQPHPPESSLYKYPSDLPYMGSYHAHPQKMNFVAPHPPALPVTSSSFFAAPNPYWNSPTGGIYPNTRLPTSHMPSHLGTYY
# Outline: as §1
# ELF1 = ELF1 (Homo sapiens, UniProt P32519 1-619); settings: protein: recombinant; tags: N-terminal GST; dsDNA, one strand shown
# Outline: as §1
# EHF = biological target: T5, EHF (Homo sapiens, UniProt Q9NZC4 1-300); settings: protein: recombinant; tags: N-terminal GST; dsDNA, one strand shown
# T5 sequence: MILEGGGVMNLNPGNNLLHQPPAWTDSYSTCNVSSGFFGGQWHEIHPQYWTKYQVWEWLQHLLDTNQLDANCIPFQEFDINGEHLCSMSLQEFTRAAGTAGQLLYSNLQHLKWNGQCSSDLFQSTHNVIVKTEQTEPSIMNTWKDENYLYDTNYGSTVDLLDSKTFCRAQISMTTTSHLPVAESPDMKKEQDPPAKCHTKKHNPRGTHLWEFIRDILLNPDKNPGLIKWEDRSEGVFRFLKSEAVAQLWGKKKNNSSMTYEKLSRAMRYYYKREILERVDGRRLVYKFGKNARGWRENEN
# Outline: as §1
# SPI1 = SPI1 (Homo sapiens, UniProt P17947 1-270); settings: protein: recombinant; tags: N-terminal GST; dsDNA, one strand shown
# Outline: as §1
# SPIB = SPIB (Homo sapiens, UniProt Q01892 1-262); settings: protein: recombinant; tags: N-terminal GST; dsDNA, one strand shown
# Outline: as §1
# ELK3 = biological target: T6, ELK3 (Homo sapiens, UniProt P41970 1-407); settings: protein: recombinant; tags: N-terminal GST; dsDNA, one strand shown
# T6 sequence: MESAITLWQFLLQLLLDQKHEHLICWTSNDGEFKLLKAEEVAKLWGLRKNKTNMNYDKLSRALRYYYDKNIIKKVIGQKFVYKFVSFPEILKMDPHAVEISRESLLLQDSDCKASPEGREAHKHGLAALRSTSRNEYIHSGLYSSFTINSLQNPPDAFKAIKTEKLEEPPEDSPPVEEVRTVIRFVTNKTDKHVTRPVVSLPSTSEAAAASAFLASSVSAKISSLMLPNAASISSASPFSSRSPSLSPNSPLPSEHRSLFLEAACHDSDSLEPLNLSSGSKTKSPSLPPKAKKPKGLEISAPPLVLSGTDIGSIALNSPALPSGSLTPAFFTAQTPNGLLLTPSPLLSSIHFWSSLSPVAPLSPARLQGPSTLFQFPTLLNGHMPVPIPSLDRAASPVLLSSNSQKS
# Outline: as §1
# FEV = biological target: T7, FEV (Homo sapiens, UniProt Q99581 1-238); settings: protein: recombinant; tags: N-terminal GST; dsDNA, one strand shown
# T7 sequence: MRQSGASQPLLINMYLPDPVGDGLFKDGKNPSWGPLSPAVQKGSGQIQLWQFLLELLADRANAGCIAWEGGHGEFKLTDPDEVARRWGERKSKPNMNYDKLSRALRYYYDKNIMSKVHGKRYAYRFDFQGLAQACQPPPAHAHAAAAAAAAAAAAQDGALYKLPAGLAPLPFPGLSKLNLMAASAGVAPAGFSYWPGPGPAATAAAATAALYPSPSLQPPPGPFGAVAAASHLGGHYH
# Outline: as §1
# ETV5 = ETV5 (Homo sapiens, UniProt P41161 1-510); settings: protein: recombinant; tags: N-terminal GST; dsDNA, one strand shown
# Outline: as §1
# HSF1 = HSF1 (Homo sapiens, UniProt Q00613 1-529); settings: protein: recombinant; tags: N-terminal GST; chain copies: 3; dsDNA, one strand shown
# Outline: as §1
# SPIC = biological target: T8, SPIC (Homo sapiens, UniProt Q8N5J4 1-248); settings: protein: recombinant; tags: N-terminal GST; dsDNA, one strand shown
# T8 sequence: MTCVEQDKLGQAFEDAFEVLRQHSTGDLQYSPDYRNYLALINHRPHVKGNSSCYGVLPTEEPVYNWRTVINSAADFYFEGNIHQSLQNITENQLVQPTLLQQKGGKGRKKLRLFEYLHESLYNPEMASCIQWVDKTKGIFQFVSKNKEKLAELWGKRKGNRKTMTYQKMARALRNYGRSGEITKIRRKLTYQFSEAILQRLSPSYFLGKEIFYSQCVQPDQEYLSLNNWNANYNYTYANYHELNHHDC
# Outline: as §1
# ELF4 = ELF4 (Homo sapiens, UniProt Q99607 1-663); settings: protein: recombinant; tags: N-terminal GST; dsDNA, one strand shown
# Outline: as §1
# ELK4 = biological target: T9, ELK4 (Homo sapiens, UniProt P28324-2 1-405); settings: protein: recombinant; tags: N-terminal GST; dsDNA, one strand shown
# T9 sequence: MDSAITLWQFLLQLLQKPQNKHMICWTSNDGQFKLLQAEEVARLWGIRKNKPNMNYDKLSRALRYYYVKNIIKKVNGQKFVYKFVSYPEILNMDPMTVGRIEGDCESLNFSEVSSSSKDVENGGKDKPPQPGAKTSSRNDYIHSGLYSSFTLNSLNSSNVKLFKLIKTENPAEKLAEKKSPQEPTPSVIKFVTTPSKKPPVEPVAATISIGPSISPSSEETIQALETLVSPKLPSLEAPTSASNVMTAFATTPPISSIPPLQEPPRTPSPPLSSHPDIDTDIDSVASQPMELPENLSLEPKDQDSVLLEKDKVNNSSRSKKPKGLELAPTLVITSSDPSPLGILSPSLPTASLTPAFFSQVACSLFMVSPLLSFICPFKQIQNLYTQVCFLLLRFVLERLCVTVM
# Outline: as §1
# ETV2 = biological target: T10, ETV2 (Homo sapiens, UniProt O00321 1-342); settings: protein: recombinant; tags: N-terminal GST; dsDNA, one strand shown
# T10 sequence: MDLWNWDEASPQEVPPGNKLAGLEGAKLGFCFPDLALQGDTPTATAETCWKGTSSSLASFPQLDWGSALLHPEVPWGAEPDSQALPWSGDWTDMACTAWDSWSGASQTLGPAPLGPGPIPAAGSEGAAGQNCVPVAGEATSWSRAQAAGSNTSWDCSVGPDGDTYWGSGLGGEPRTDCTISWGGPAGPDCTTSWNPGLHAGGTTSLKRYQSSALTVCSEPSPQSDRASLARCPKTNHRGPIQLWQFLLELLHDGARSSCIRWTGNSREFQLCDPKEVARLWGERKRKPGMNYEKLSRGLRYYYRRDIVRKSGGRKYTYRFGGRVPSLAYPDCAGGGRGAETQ
# Outline: as §1
# ELF3 = biological target: T11, ELF3 (Homo sapiens, UniProt P78545 1-371); settings: protein: recombinant; tags: N-terminal GST; dsDNA, one strand shown
# T11 sequence: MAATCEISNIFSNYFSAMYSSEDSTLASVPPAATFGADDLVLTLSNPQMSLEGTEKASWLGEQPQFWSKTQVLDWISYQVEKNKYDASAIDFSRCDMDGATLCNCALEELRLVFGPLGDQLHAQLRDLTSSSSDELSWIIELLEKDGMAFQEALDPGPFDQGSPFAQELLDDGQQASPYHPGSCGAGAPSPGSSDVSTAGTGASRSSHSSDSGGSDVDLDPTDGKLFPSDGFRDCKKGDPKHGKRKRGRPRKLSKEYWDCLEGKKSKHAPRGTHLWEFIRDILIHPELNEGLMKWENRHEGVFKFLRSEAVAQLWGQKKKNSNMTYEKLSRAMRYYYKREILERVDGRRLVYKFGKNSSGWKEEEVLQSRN
# Outline: as §1
# ETV1 = ETV1 (Homo sapiens, UniProt P50549 1-477); settings: protein: recombinant; tags: N-terminal GST; dsDNA, one strand shown
# Outline: as §1
# Chain of ELF1 (P32519 whole entry): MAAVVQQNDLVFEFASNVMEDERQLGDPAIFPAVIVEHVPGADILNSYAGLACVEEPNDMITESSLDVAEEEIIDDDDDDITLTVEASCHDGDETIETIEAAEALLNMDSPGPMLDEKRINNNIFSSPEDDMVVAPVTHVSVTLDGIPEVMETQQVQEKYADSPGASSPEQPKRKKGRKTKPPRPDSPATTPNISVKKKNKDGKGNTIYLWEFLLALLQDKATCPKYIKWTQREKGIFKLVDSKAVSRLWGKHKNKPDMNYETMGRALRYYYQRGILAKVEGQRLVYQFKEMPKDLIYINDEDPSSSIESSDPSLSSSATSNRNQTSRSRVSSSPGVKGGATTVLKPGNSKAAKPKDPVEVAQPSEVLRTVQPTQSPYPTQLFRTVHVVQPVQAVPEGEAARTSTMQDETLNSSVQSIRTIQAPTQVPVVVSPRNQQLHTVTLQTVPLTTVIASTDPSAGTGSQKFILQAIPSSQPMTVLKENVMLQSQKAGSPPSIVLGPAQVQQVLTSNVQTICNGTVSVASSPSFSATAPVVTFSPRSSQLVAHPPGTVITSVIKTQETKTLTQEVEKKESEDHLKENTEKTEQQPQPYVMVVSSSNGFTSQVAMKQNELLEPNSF
# Chain of HSF1 (Q00613 whole entry): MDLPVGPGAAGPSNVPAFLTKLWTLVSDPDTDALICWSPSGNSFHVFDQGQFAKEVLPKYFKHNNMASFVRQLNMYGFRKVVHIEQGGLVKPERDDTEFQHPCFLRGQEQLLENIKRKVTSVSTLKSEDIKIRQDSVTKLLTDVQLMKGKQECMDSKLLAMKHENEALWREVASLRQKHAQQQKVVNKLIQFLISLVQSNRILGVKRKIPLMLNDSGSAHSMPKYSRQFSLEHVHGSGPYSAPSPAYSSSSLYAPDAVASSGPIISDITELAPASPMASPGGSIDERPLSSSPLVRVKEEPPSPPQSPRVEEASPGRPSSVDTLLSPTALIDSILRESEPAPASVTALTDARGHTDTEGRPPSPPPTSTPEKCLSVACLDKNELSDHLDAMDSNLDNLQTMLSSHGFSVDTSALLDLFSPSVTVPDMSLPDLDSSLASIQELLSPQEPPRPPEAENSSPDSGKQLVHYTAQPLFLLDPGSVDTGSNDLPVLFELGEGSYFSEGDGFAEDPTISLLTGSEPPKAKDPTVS
# Chain of ETV5 (P41161 whole entry): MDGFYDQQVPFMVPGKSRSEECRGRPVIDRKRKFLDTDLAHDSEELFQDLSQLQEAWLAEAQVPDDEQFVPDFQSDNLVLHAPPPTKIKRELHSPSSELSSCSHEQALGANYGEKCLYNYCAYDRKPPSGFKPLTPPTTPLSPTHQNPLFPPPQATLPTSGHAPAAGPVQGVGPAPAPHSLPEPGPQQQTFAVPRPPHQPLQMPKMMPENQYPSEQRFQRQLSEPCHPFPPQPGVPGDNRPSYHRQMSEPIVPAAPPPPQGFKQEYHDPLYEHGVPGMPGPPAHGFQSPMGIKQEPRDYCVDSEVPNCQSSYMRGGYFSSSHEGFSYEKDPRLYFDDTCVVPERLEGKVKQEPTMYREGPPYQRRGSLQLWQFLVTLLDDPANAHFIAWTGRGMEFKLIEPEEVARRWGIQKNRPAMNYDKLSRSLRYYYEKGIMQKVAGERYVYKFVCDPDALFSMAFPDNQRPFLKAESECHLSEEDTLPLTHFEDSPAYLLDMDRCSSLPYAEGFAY
# Chain of ELF4 (Q99607 whole entry): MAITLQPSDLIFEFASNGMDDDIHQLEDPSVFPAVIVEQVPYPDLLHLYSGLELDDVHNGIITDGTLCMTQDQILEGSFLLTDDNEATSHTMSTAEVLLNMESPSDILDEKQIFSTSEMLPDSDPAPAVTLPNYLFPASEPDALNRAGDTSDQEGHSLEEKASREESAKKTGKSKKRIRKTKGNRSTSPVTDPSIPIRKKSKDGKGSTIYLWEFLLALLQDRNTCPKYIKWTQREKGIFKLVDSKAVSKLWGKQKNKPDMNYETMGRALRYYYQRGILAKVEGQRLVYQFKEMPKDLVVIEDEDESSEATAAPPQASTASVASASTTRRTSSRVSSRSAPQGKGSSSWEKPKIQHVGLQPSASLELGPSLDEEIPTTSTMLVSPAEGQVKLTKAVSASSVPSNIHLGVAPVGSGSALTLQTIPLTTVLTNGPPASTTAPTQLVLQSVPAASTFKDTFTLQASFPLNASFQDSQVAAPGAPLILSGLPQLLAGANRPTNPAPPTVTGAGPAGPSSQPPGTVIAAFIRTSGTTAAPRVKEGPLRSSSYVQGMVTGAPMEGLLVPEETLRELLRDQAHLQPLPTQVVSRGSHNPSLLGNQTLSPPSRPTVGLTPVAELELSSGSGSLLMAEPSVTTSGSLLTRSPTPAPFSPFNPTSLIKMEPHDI
# Chain of ETV1 (P50549 whole entry): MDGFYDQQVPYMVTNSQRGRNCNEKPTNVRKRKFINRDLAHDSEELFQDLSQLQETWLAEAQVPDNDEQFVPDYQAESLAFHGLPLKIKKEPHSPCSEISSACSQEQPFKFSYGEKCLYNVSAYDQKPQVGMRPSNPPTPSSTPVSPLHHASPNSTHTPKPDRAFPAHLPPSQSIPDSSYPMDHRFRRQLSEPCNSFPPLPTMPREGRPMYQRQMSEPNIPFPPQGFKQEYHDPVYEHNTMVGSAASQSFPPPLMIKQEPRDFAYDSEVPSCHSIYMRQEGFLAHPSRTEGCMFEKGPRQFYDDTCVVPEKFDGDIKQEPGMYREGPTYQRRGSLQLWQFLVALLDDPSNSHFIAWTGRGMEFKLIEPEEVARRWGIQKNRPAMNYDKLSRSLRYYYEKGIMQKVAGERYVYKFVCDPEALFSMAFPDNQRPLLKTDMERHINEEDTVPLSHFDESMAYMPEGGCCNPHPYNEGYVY
# Chain of SPIB (Q01892 whole entry): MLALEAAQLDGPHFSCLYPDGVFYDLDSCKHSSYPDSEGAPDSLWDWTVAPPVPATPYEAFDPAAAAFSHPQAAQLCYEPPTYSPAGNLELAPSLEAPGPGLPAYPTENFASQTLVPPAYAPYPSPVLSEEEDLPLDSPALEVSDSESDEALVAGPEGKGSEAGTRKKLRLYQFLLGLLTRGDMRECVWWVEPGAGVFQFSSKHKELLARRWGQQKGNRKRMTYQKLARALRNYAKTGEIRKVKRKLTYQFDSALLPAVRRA
sequence,measurement,setting,value
ATGTAC,binding signal,FLI1,"1.31 fold enrichment (6-mer frequency, TF over GST control)"
same,binding signal,ELK1,"1.31 fold enrichment (6-mer frequency, TF over GST control)"
same,binding signal,GABPA,"1.19 fold enrichment (6-mer frequency, TF over GST control)"
same,binding signal,ERG,"1.11 fold enrichment (6-mer frequency, TF over GST control)"
same,binding signal,ELF1,"1.27 fold enrichment (6-mer frequency, TF over GST control)"
same,binding signal,EHF,"1.25 fold enrichment (6-mer frequency, TF over GST control)"
same,binding signal,SPI1,"1.23 fold enrichment (6-mer frequency, TF over GST control)"
same,binding signal,SPIB,"1.27 fold enrichment (6-mer frequency, TF over GST control)"
same,binding signal,ELK3,"1.26 fold enrichment (6-mer frequency, TF over GST control)"
same,binding signal,FEV,"1.3 fold enrichment (6-mer frequency, TF over GST control)"
same,binding signal,ETV5,"1.23 fold enrichment (6-mer frequency, TF over GST control)"
same,binding signal,HSF1,"1.16 fold enrichment (6-mer frequency, TF over GST control)"
same,binding signal,SPIC,"1.31 fold enrichment (6-mer frequency, TF over GST control)"
same,binding signal,ELF4,"1.31 fold enrichment (6-mer frequency, TF over GST control)"
same,binding signal,ELK4,"1.37 fold enrichment (6-mer frequency, TF over GST control)"
same,binding signal,ETV2,"1.39 fold enrichment (6-mer frequency, TF over GST control)"
same,binding signal,ELF3,"1.3 fold enrichment (6-mer frequency, TF over GST control)"
same,binding signal,ETV1,"1.35 fold enrichment (6-mer frequency, TF over GST control)"
